ERAP1 HTS inh: inhibitors of human ERAP1 aminopeptidase; hit rate 0.15% among 340,000; AID 652197; Q9NZ08; recombinant ERAP1, Leu-AMC fluorescence, 60 min; inhibition, % at 10.7 µM;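 active means mean replicate inhibition of at least 30%, or all replicates individually reaching that 30% level; inactive means mean below 30% and not every replicate reaching it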;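 further: 0% = neutral control wells and 100% = L-leucinethiol positive control wells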
Target sequence (Q9NZ08 whole entry, looked up): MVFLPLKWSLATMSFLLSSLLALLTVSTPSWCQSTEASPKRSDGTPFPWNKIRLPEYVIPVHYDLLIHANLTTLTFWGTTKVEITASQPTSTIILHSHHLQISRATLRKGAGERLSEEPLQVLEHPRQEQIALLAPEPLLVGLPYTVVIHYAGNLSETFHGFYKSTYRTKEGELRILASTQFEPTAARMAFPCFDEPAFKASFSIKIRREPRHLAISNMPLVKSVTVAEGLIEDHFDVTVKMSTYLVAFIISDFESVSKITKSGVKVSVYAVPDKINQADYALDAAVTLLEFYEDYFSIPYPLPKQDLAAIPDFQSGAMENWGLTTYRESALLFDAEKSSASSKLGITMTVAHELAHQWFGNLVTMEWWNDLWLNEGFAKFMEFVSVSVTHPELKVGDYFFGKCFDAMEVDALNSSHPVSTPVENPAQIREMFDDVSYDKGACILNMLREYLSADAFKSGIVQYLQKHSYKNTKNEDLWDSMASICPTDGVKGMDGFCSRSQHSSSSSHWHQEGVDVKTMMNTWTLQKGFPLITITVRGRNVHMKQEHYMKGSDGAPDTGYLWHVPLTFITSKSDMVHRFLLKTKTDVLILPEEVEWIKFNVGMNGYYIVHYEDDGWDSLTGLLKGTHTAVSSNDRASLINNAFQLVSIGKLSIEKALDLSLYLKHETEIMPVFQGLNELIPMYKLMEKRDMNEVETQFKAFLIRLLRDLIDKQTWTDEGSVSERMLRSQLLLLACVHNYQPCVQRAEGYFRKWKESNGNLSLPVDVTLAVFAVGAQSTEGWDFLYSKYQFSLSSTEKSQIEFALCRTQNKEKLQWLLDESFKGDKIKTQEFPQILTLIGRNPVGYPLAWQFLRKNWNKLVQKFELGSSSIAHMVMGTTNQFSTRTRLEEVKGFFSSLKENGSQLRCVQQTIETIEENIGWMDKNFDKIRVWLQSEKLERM
rRNA inh HTS: inhibits bacterial ribosomal RNA function over humanized ribosomes. GFP signal change (wild-type ribosome), % (concentration not given with the values). E. coli WT GFP vs humanized-ribosome RFP mutants, fluorescence, 24 h; stronger effect = lower value; DMSO median 0, no signal -100. hit rate 1.6% among 350,000;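 active means significant combined selectivity score with lowered wild-type GFP, culture density cut under 30%, mutant RFP and density less affected; inactive means any of these conditions unmet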
INS-1E GSIS act: primary screen for activators of insulin secretion dependent on glucose, INS-1E cells, GLuc reporter luminescence | INS-1E GLuc reporter insulin secretion, 2-3 h | activation, % at 16.6 µM | hit rate 0.61% among 370,000 | AID 743287;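 active means lowest replicate activation of at least 40%, so every replicate reaches that level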;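 further: 0% = median of neutral control wells and 100% = median of IBMX positive control wells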
PGC1a acetyl inh: modulators of PGC1a acetylation; U2OS PGC1a acetylation, AlphaScreen anti-acetyl-lysine; with virally co-expressed GCN5 acetyltransferase; inhibition, % at 15.6 µM; hit rate 0.17% among 350,000;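 active means every replicate shows inhibition of at least 40%; inconclusive means mean inhibition at least 40% but some replicate below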;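 further: 0% = neutral control wells and 100% = positive control wells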
CaV13 ICDI inh: Primary screen for inhibitors of IQ motif and Ca2+-dependent inactivation inhibitor domain binding in CACNA1D, Förster resonance energy transfer in living cells, … | HEK cells, CFP/YFP FRET ICDI-IQ, plate reader, 10 min; percent FRET-ratio fall versus neutral wells | AID 743397 | hit rate 0.098% among 340,000 | inhibition, % at 12.3 µM;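 active means mean replicate inhibition of at least 30% and at least 1% of replicates passing that level; inconclusive means only one of the two criteria is met; inactive means neither criterion is met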;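 further: 0% = median of the neutral control wells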
DENV2 CPE rescue: inhibitors of DENV2 cytopathic effect; DENV2-infected cells, cytopathic effect rescue, plate reader; AID 651640; CPE inhibition, % at 9.99 µM; hit rate 1.7% among 350,000; in the data active means CPE inhibition above about 20%, passing the limit was not always enough; inconclusive means no clear call, values can overlap the other calls; tested in BHK-21 cells;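 further: 0% = median of neutral control wells and 100% = median of positive control wells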
Starred values were filed as active, the others as inactive; ? = inconclusive; . = no result shown. Sampled rows, rich in hits. Any-hit rate of the full collection: about 3.2%.

SMILES | ERAP1 HTS inh | rRNA inh HTS | INS-1E GSIS act | PGC1a acetyl inh | CaV13 ICDI inh | DENV2 CPE rescue
COc1ccc(/C=N/N2CCN(c3ccc(Cl)cc3)CC2)cc1O | -3 | -1 | 4 | . | 2 | 32*
CC(=O)N1[C@@H]2Cn3c(ccc(/C=C/c4ccccc4)c3=O)[C@H]1[C@@H](C(=O)N(C)C)[C@@H]2CO | 8 | -2 | -1 | . | . | 2
Cn1c(SCC(=O)Nc2ccc(F)cc2)nnc1-c1cccnc1 | -5 | 6 | 3 | -2 | -7 | 22*
CCCNC(=O)C[C@H]1CC[C@H]2[C@@H](COC[C@@H](O)CN2C(=O)Nc2ccccc2OC)O1 | 0 | 4 | 15 | -2 | . | 44*
Cc1noc(C)c1NC(=O)Nc1ccc2c(c1)C(=O)N([C@@H](C)CO)C[C@H](C)[C@@H](CN(C)CC1CC1)OCCCC[C@H](C)O2 | 1 | 3 | -5 | . | . | 4
Cc1cc(Br)cn2c(Cc3ccccc3)c(-c3ccc(Cl)cc3)nc12 | 0 | 1 | 29 | . | -5 | -7
CCCc1ccc(C#N)c(SC2CC(=O)N(c3ccc(OC)cc3)C2=O)n1 (stereo not drawn) | 4 | -16 | 2 | 5 | -6 | 2
CN1Cc2c(N3CCOCC3)nc3sc(C(=O)c4ccccc4)c(N)c3c2CC1(C)C | 5 | -36* | -15 | . | -9 | 12
CC(=NN1CC(=O)NC1=O)c1ccc([N+](=O)[O-])o1 | 1 | -38* | -9 | -8 | -8 | -10
Cc1cccc2c(=O)cc(C)n(CC(N)=O)c12 | 1 | -28* | 2 | -6 | 3 | 0
COC(=O)C1=C(C)N(Cc2ccc(C(F)(F)F)cc2)C(=NCc2ccccc2)NC1c1cccc(F)c1 (stereo not drawn) | -2 | -54 | 671* | . | -4 | -11
Cc1nc(N(C)C)c2sc(=S)n(C)c2n1 | 1 | 2 | 1 | 6 | 0 | 38*
Cc1cccc(NC(=O)Nc2ccc3c(c2)C(=O)N(C)[C@@H]2CC[C@H](CC(=O)O)O[C@@H]2CO3)c1 | -4 | 0 | 3 | -3 | . | 2
CC(C)NC(=O)Nc1ccc2c(c1)C(=O)N([C@H](C)CO)C[C@H](C)[C@@H](CN(C)C(=O)NC1CCCCC1)OCCCC[C@@H](C)O2 | 4 | 2 | 4 | -8 | . | 0
COC(=O)C1=CN(Cc2ccc(F)cc2)C=C(C(=O)OC)C1c1cc(OC)c(OC)c(OC)c1 | -8 | -24* | -5 | . | -19 | 14
CCC(=O)N1C[C@@H](C)[C@H](OC)CN(C)C(=O)c2ccc(NC(=O)Nc3ccccc3)cc2OC[C@H]1C | 0 | -2 | -13 | 0 | . | -1
COc1cccc(C2(c3cccc(OC)c3)CC2C(=O)Nc2ccc(F)cc2)c1 (stereo not drawn) | 1 | -10 | -3 | -8 | -2 | 32*
CCc1ccc(NS(=O)(=O)c2ccc3[nH]cc(C(=O)N(C)Cc4ccco4)c(=O)c3c2)cc1 | 0 | -25* | -1 | -8 | -7 | 3
C[C@H]1CCCCO[C@@H](CN(C)C(=O)CCCN(C)C)[C@@H](C)CN([C@@H](C)CO)C(=O)c2cc(NS(=O)(=O)c3ccccc3)ccc2O1 | -2 | 1 | 15 | 9 | . | -4
Cc1ccc(S(=O)(=O)N(C)C[C@H]2Oc3ccc(NC(=O)Cn4cnnn4)cc3CC(=O)N([C@@H](C)CO)C[C@H]2C)cc1 | 1 | 2 | 0 | -12 | . | -8
CN1C(=O)c2cc(NC(=O)c3ccccc3Cl)ccc2OC[C@@H]2O[C@@H](CC(=O)O)CC[C@@H]21 | -3 | 2 | 1 | -6 | . | -8
CCCCCCCCCCCCOC(=O)C[N+](C)(C)C | 15 | -48 | -15 | . | -19 | -8
CC1(C)OC2CCN3C(C(O)COS3(=O)=O)C2O1 (stereo not drawn) | -2 | 4 | 11 | 13 | -4 | 131*
S=c1[nH]nc(COc2ccccc2)n1/N=C/c1ccccc1Cl | -1 | -24* | -27 | 1 | -5 | 6
O=C(NCc1cccnc1)c1ccc(COc2ccc3c(c2)CCC3)o1 | 4 | -21* | -13 | -22 | -8 | 4
SMILES | ERAP1 HTS inh | rRNA inh HTS | INS-1E GSIS act | PGC1a acetyl inh | CaV13 ICDI inh | DENV2 CPE rescue
CCCNC(=O)C[C@H]1CC[C@@H]2[C@H](COc3ccc(NC(=O)c4ccccc4)cc3C(=O)N2C)O1 | 2 | -1 | -1 | -2 | . | 5
CCOc1ccc(N(CC(=O)NC2CCCC2)S(=O)(=O)c2c(C)[nH]c(=O)[nH]c2=O)cc1 | -8 | -1 | . | -3 | -9 | 54*
C/C=C/c1cnc2c(c1)C(=O)N([C@@H](C)CO)C[C@H](C)[C@H](CN(C)C(=O)c1cccc(F)c1)O2 | 7 | 5 | 11 | 4 | . | -3
CC(C)(C)S(=O)N1Cc2cc(C(=O)O)nc(-c3cccc(C#CCC4CCCC4)c3)c2[C@@H]1CCO (stereo partly drawn) | . | -4 | -16 | . | . | .
Cc1cc(C)n(CC(O)CN(c2ccccc2)S(=O)(=O)c2ccccc2)n1 (stereo not drawn) | . | . | -7 | 6 | -1 | .
CN(CCO)c1cc(Sc2nc3ccccc3s2)c2nonc2c1[N+](=O)[O-] | 2 | 2 | 164* | 16 | -10 | -2
COc1ccc(-c2ocnc2C(=O)Nc2ccc(N3CCOCC3)cc2N2CCOCC2)cc1OC | 0 | -9 | 85* | . | -4 | -1
C[C@@H]1CN([C@H](C)CO)S(=O)(=O)c2ccc(C3=CCCC3)cc2O[C@@H]1CN(C)Cc1cccnc1 | 2 | -1 | 17 | -3 | . | -2
Cc1cc([N+](=O)[O-])ccc1NCc1ccccc1 | . | . | . | -20 | . | .
COc1cc2nc(Nc3ccc(F)cc3)nc(N)c2cc1OC | -5 | -16* | -13 | . | -18 | -4
O=S(=O)(NCc1cc(-c2ccccc2)no1)c1ccccc1 | -4 | -23* | 3 | -11 | 2 | 1
Cc1ccc(C(=O)n2nc(-c3cccnc3)nc2N)cc1 | . | . | 72* | 5 | -9 | .
CC(C)CN1C(=O)CN(S(C)(=O)=O)CC1(C)C(=O)NC(C)C (stereo not drawn) | 0 | . | 26 | . | -15 | 27*
C[C@H]1CN([C@@H](C)CO)S(=O)(=O)c2ccc(C#Cc3cccnc3)cc2O[C@H]1CN(C)C(=O)Nc1ccc2c(c1)OCO2 | -8 | -9 | -21 | -2 | . | 15
